A selection: hits, their analogues and other compounds. The true share with any hit is near 3.1%.
RGS12 GoLoco inh-1 – RGS12 GoLoco-Gai1 interaction inhibition | P63096 | Gai1:RGS12 GoLoco peptide FP, rhodamine, 10 min | Potency, µM (doses to about 61.6 µM), most hits filed as inhibitors | 230,000 compounds, 0.44% hits | AID 880; active = well fitted inhibition curve with a large enough effect, not every such curve was filed as active; inactive = no such curve, though single readings can be large or run the other way; note: nearly all actives have a fitted effect of over 30% in size
TexasRed fluor – Texas Red fluorescence interference in TRb-SRC2 counter-screen | Potency, µM (titrated, usually from 106 µM) | 280,000 compounds, 0.29% hits | AID 1479 | TRb/SRC2 Texas Red total fluorescence interference; active = well fitted curve in either direction with a large enough effect; inconclusive = small, poorly fitted or top-dose-only effect
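Human TRβ ligand-binding domain (0.6 uM) and Texas Red SRC2 peptide (20 nM) in Tris buffer with 1 uM T3 and 5% DMSO were incubated with pinned compound for 5 hr at ambient temperature. Total fluorescence was computed as S + 2P (555/632 nm).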
TRb SRC2 PPI – TRbeta-SRC2 interaction inhibition; 280,000 compounds, 0.065% hits; TRbeta-SRC2 peptide binding, fluorescence polarization; receptor liganded with 1 µM T3; Potency, µM (top dose mostly 106 µM), actives largely listed as inhibitors; note: nearly all actives have a fitted effect of over 50% in size
Target sequence (P10828 whole entry, looked up): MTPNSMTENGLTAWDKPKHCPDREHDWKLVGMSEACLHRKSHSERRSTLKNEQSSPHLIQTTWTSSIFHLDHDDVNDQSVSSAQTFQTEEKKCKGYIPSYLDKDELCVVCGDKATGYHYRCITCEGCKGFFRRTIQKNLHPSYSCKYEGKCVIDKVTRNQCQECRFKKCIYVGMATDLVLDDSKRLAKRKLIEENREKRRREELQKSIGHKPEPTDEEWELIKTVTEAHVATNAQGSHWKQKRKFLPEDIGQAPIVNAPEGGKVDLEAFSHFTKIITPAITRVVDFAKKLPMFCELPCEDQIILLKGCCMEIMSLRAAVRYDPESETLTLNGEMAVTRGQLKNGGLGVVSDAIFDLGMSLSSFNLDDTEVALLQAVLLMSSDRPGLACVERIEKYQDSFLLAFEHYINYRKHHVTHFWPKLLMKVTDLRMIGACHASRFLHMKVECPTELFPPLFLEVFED
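Binding of a 20-amino-acid Texas Red SRC2 peptide (20 nM) to TRb ligand-binding domain (0.6 uM) with agonist T3 at 1 uM was followed by fluorescence polarization after a 5 hr room-temperature incubation.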
Tau FP inhib – inhibitors of human tau fibril formation; P10636; K18 P301L tau heparin fibrillization, Alexa594 FP, 6 h; Potency, µM (series often up to 57.7 µM), hits mostly inhibitors; 280,000 compounds, 0.39% hits; AID 1468; note: nearly all actives have a fitted effect of over 55% in size
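Read-out: fluorescence polarization of Alexa 594-labeled tau (0.24 uM), 555 nm excitation, 632 nm emission. Mixtures held 15 uM unlabeled K18 P301L, compound and 20 uM heparin, pH 7 acetate buffer, incubated 6 hr at 37 C.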
Tau fluor cs – counter-screen for tau fibril formation inhibitors | tau K18 P301L Alexa594 fluorescence, heparin fibrillization | Potency, µM (top dose mostly 57.7 µM) | AID 1463 | 280,000 compounds, 0.93% hits; note: nearly all actives have a fitted effect of over 55% in size
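Human tau K18 P301L (15 uM unlabeled, 0.24 uM Alexa 594-labeled) in 100 mM sodium acetate pH 7 with 20 uM heparin, 6 hr at 37 C. ThT 30 uM added, 1 hr ambient; Alexa 594 FP and total fluorescence read at 555/632 nm.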
Tau fibril ThT – tau fibrillization inhibition (ThT binding) | P10636 | recombinant tau K18 P301L (four-repeat tau fragment), heparin-induced fibrillization, ThT fluorescence | Potency, µM (titrated, usually from 57.4 µM), most hits filed as inhibitors | 270,000 compounds, 2.1% hits | AID 1460; note: nearly all actives have a fitted effect of over 55% in size
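Recombinant human tau K18 fragment […] carrying P301L, 15 uM unlabeled plus 0.24 uM Alexa 594-labeled, was fibrillized with 20 uM heparin in 100 mM sodium acetate pH 7 for 6 hr at 37 C; 30 uM ThT fluorescence read after 1 hr.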
RGS12 GoLoco inh-2 – RGS12 (human) GoLoco motif inhibition, red FP; shares compounds with RGS12 GoLoco inh-1; Gai1/rhodamine-RGS12 GoLoco peptide fluorescence polarization; Potency, µM (series often up to 57.1 µM), usual class: inhibitors; 110 compounds, 50% hits
Hits are given with their value; ! = a repeat was not active; [ ] = another dose, or the depositor's remark. Unless noted, calls come from the whole dose curve; as a rule, active = well fitted curve in the direction sought with a large enough effect; inconclusive = small, poorly fitted or top-dose-only effect, or another doubt; inactive = no such curve, though single readings can be large; an effect the other way counts as inactive or inconclusive.

`CCOC(=O)N=S(=O)(Oc1ccc([N+](=O)[O-])cc1)c1ccc(Cl)cc1` (centres undefined) gave RGS12 GoLoco inh-1 inactive, TexasRed fluor inactive, TRb SRC2 PPI inactive, Tau FP inhib inactive, Tau fluor cs inactive and Tau fibril ThT inactive.
CCOC(=O)C1CCCN(C(=O)Cn2sc3nc(C)cc(C)c3c2=O)C1 (centres undefined) was read as RGS12 GoLoco inh-1 18µM, TexasRed fluor inactive, TRb SRC2 PPI inactive, Tau FP inhib 25µM, Tau fluor cs inactive, Tau fibril ThT 11µM and RGS12 GoLoco inh-2 inconclusive.
Screening CCCC[C@H](NC(=O)[C@@H]1CCCN1C(=O)[C@H]1CCCN1C(=O)[C@H](Cc1ccccc1)NC(=O)[C@@H](Cc1c[nH]c2ccccc12)NC(=O)[C@H](C)NC(=O)[C@H](CCCN=C(N)N)NC(=O)OC(C)(C)C)C(N)=O returned TexasRed fluor inactive and TRb SRC2 PPI inactive.
Cc1[nH]c2ccccc2c1C(=O)CNc1nccs1 was read as RGS12 GoLoco inh-1 inactive, TexasRed fluor inactive, TRb SRC2 PPI inactive, Tau FP inhib inactive, Tau fluor cs inactive, Tau fibril ThT inactive and RGS12 GoLoco inh-2 6.3µM.
`Cc1cc2nc3c(=O)n(CCc4ccccc4)c(=O)[nH]c3nc2cc1N` gave RGS12 GoLoco inh-1 7.9µM, TexasRed fluor inactive, TRb SRC2 PPI inactive, Tau FP inhib inconclusive, Tau fluor cs 8.9µM[quencher] and RGS12 GoLoco inh-2 inconclusive.
CCOC(=O)c1c(S(=O)(=O)N2CCC(C(=O)NCc3cccc(C)c3)CC2)c(C)n(C)c1C was read as TexasRed fluor inactive, TRb SRC2 PPI inactive, Tau FP inhib inactive, Tau fluor cs inactive and Tau fibril ThT inactive.
For CCCCCCCCCCCCCCCC[n+]1cccc2ccccc21 the results were RGS12 GoLoco inh-1 2.2µM, TexasRed fluor inactive, TRb SRC2 PPI 45µM, Tau FP inhib inactive, Tau fluor cs inactive, Tau fibril ThT inactive and RGS12 GoLoco inh-2 4.5µM.
`COc1cccc(C(=O)N/N=C/c2ccc(Oc3ccc([N+](=O)[O-])cn3)c(OC)c2)c1` gave RGS12 GoLoco inh-1 inactive, TexasRed fluor inactive, TRb SRC2 PPI inactive, Tau FP inhib inactive, Tau fluor cs inconclusive, Tau fibril ThT inconclusive and RGS12 GoLoco inh-2 18µM.
NC(=O)c1cccc(CC(=O)c2ccccc2)c1 was read as RGS12 GoLoco inh-1 inactive, TexasRed fluor inactive, TRb SRC2 PPI inactive, Tau FP inhib inactive, Tau fluor cs inactive and Tau fibril ThT inactive.
`Nc1ccc2nc3c(=O)n(C4CCCCC4)c(=O)[nH]c3nc2c1` gave RGS12 GoLoco inh-1 25µM, TexasRed fluor inactive, TRb SRC2 PPI inactive, Tau FP inhib inactive, Tau fluor cs inactive, Tau fibril ThT inactive and RGS12 GoLoco inh-2 11µM.
Screening Cc1cc(C)nc(SCC(=O)Nc2ccc(N3CCOCC3)cc2)n1 returned RGS12 GoLoco inh-1 5µM, TexasRed fluor inactive, TRb SRC2 PPI inactive, Tau FP inhib inactive, Tau fluor cs inactive, Tau fibril ThT inactive and RGS12 GoLoco inh-2 4.5µM.
CCOc1cccc(C(=O)Nc2ccc(S(=O)(=O)N(Cc3ccccc3)c3ccccc3)cc2)c1 was read as TexasRed fluor inactive, TRb SRC2 PPI inactive, Tau FP inhib inconclusive, Tau fluor cs inconclusive and Tau fibril ThT inactive.
For CCCn1nnnc1NC(=O)c1cc(Br)ccc1OC the results were RGS12 GoLoco inh-1 inactive, TexasRed fluor inactive, TRb SRC2 PPI inactive, Tau FP inhib inactive, Tau fluor cs inactive and Tau fibril ThT inactive.
CN1C(CC(=O)c2ccccc2)CCCC1CC(O)c1ccccc1 (centres undefined) was read as RGS12 GoLoco inh-1 22µM!, TexasRed fluor inactive, TRb SRC2 PPI inactive, Tau FP inhib inactive, Tau fluor cs inactive, Tau fibril ThT inactive and RGS12 GoLoco inh-2 inactive.
`COc1cc(Nc2c3c(nc4ccccc24)CCCC3)cc(OC)c1OC` gave RGS12 GoLoco inh-1 inactive, TexasRed fluor inactive, TRb SRC2 PPI inactive, Tau FP inhib inactive, Tau fluor cs inactive and Tau fibril ThT inconclusive.
`CCOC(=O)c1[nH]c2ccccc2c1NC(=O)C(CC)CC` gave RGS12 GoLoco inh-1 inactive, TexasRed fluor inactive, TRb SRC2 PPI inactive, Tau FP inhib inactive, Tau fluor cs inactive and Tau fibril ThT inactive.

Assay outcomes from PubChem BioAssay.
